LAP4-GFP MLPCN: alters LAP4-GFP fluorescence in TOR pathway yeast screen | S. cerevisiae LAP4-GFP multiplex, flow cytometry GFP, 3 h; median GFP as percent of DMSO wells | GFP response vs DMSO, % at 10 µM | 320,000 tested, 0.34% active | AID 2023;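 active = GFP response vs DMSO above a set limit, about the screen mean plus 3 SD, cut at about 150% in these data; inconclusive = under 70 cell events counted for the yeast strain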
MEP2 TOR yeast: modulators of TOR pathway MEP2-GFP in S. cerevisiae. 330,000 tested, 0.51% active. GFP response vs DMSO, % at 10 µM. S. cerevisiae MEP2-GFP strain, flow cytometry GFP, 3 h; 100% = DMSO control level;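 active = GFP response versus DMSO above a set limit, roughly screen mean plus 3 SD, cut at about 180% in these data; inconclusive = fewer than 70 cells counted for a yeast strain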;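 also: median GFP fluorescence of the barcode-gated MEP2-GFP cells per well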
CIT2 TOR yeast: modulators of TOR pathway CIT2-GFP in S. cerevisiae; S. cerevisiae CIT2-GFP strain, flow cytometry, 3 h; 100 means same as DMSO wells; GFP response vs DMSO, % at 10 µM; 320,000 tested, 0.065% active;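 active = GFP response relative to DMSO above a set limit, near the screen mean plus 3 SD, cut at about 150% in these data; inconclusive = Fewer than 70 cells measured for a yeast strain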;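 also: ratio of well median GFP fluorescence to mean of DMSO wells on the plate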
AGP1-GFP MLPCN: modulators of TOR pathway AGP1-GFP in S. cerevisiae. S. cerevisiae AGP1-GFP multiplex flow cytometry, 3 h; GFP as percent of DMSO wells. GFP response vs DMSO, % at 10 µM. 320,000 tested, 0.02% active;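 active = GFP response relative to DMSO above a set limit, near screen average plus 3 SD, cut at about 150% in these data; inconclusive = fewer than 70 cells counted for the yeast strain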;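 also: median GFP channel fluorescence of the gated AGP1 strain per well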
RPL19A-GFP yeast: modulators of TOR pathway RPL19A-GFP in S. cerevisiae | 330,000 tested, 0.3% active | S. cerevisiae RPL19A-GFP strain, flow cytometry, 3 h; active compounds read low | percent response vs DMSO, % at 10 µM;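 active = percent response vs DMSO below 50%; inconclusive = fewer than 70 events counted for the yeast strain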;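 also: median channel GFP fluorescence of the barcoded RPL19A-GFP strain; lower means less RPL19A-GFP as with rapamycin TOR inhibition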
Each line names hits and unclear results; the compound was inactive in the other large screens; [ ] = remark or other dose. Rows were chosen to be rich in hits. Some 0.93% of all compounds tested hit in one or more screens of this group.

COCc1cc(=O)[nH]c(SCCS(=O)(=O)c2ccc(Cl)cc2Cl)n1	LAP4-GFP MLPCN 183
Cc1ccc(Nc2cc(C)nn2-c2nc(C)cc(=O)[nH]2)cc1	LAP4-GFP MLPCN 152
CCCc1nnc(NC(=O)c2ccc([N+](=O)[O-])cc2)s1	MEP2 TOR yeast 214[may fluoresce violet], CIT2 TOR yeast inconclusive, AGP1-GFP MLPCN inconclusive
COc1cc(S(=O)(=O)NCCc2ccc3c(c2)OCO3)ccc1-n1cnnn1	none
CCOc1ccc(C(=O)N/N=C/c2ccc(SC)cc2)cc1	none
CC1CCCN(S(=O)(=O)c2ccc(NC(=O)CNC3CCCC3)cc2)C1 (stereo unspecified)	MEP2 TOR yeast 315[may fluoresce violet], CIT2 TOR yeast inconclusive
CCOc1ccc(S(=O)(=O)N(C)CC(=O)NCc2ccc3c(c2)OCO3)cc1	none
O=C(NCCCN1CCN(c2cccc(Cl)c2)CC1)c1cccc(N2CCCC2=O)c1	MEP2 TOR yeast 215[may fluoresce violet], CIT2 TOR yeast inconclusive (no result: AGP1-GFP MLPCN)
Cc1ccc(OCCN2CCN(C(=O)CCC(=O)Nc3nnc(CC(C)C)s3)CC2)cc1	MEP2 TOR yeast 355[may fluoresce violet], CIT2 TOR yeast inconclusive, AGP1-GFP MLPCN inconclusive, RPL19A-GFP yeast 43[may fluoresce violet]
Cn1c(N)c(C(=O)COC(=O)c2cccs2)c(=O)n(C)c1=O	MEP2 TOR yeast 273[may fluoresce violet], CIT2 TOR yeast inconclusive, AGP1-GFP MLPCN inconclusive
Cc1nonc1C(=O)N/N=C/c1ccc([N+](=O)[O-])o1	LAP4-GFP MLPCN 152
C/C(CC(=O)Nc1cc(C)ccn1)=N\NC(=O)C(=O)Nc1cccc(C)c1	none
COc1cccc(Nc2nc(N)c([N+](=O)[O-])c(N3CCOCC3)n2)c1	MEP2 TOR yeast 214[may fluoresce violet], CIT2 TOR yeast inconclusive
O=C(/C=C/c1cccc(Cl)c1)c1ccc([N+](=O)[O-])o1	MEP2 TOR yeast 202[may fluoresce violet], CIT2 TOR yeast inconclusive
CCOC(=O)C1CCCN(S(=O)(=O)c2cccc3cccnc23)C1 (stereo unspecified)	none
Cc1ccc(NC(=O)Nc2cc(C)on2)cc1	none
O=C(CCNc1ccc(F)c(Cl)c1)c1ccco1	none
CCOc1ccc(NC(=O)CCC(=O)NNC(=O)COc2ccc(C)cc2Br)cc1	LAP4-GFP MLPCN inconclusive, MEP2 TOR yeast inconclusive, CIT2 TOR yeast inconclusive, AGP1-GFP MLPCN inconclusive, RPL19A-GFP yeast 46[may fluoresce violet]
NC(=O)CSc1oc(-c2ccco2)nc1S(=O)(=O)c1ccccc1	none
Cc1cc(C)cc(C(=O)Nc2ccncc2)c1	none
Cc1ccc(S(=O)(=O)Cn2nnnc2C(CC(C)C)N2CCC(C(N)=O)CC2)cc1 (stereo unspecified)	none
O=C(COc1ccccc1C(=O)O)Nc1nc2ccc([N+](=O)[O-])cc2s1	none
CCC(=O)NC(c1ccccc1OC)c1ccc2cccnc2c1O (stereo unspecified)	none
COc1cccc(C(=O)NC2=NCCS2)c1OC	none
CC(C)Cn1c(=O)c(C(=O)NCc2ccc3c(c2)OCO3)c(O)c2ccccc21	LAP4-GFP MLPCN inconclusive, MEP2 TOR yeast inconclusive, CIT2 TOR yeast inconclusive, AGP1-GFP MLPCN inconclusive, RPL19A-GFP yeast 29[may fluoresce violet]
CC1(C)CCN2CCC(C)(C)c3c(O)ccc1c32	LAP4-GFP MLPCN 164, MEP2 TOR yeast 234, CIT2 TOR yeast 191
C#CCSc1nncn1C(=O)/C=C/c1ccccc1	LAP4-GFP MLPCN 187
CCOc1ccc(CNC(=S)Nc2ccccc2)cc1Cl	none
CC(=O)c1cccc(NC(=O)/C(=C\c2ccco2)NC(=O)c2cccs2)c1	none
CCCCNC(=O)CCC(=O)Nc1ccc2nc(N3CCOCC3)cc(C)c2c1	none
COc1cccc(C(=O)N2CCC(C(=O)NCc3ccc(C)cc3)CC2)c1	MEP2 TOR yeast 258[may fluoresce red and violet], CIT2 TOR yeast inconclusive, AGP1-GFP MLPCN inconclusive, RPL19A-GFP yeast inconclusive
Cc1c(CC(=O)N2CCN(C(=O)C3COc4ccccc4O3)CC2)c(=O)oc2c(C)c(O)ccc12 (stereo unspecified)	none
COc1ccc(S(=O)(=O)NCC(=O)N(CC(=O)NCc2ccco2)Cc2ccc(F)cc2)cc1	MEP2 TOR yeast 187
NNC(=O)c1ccc(CSc2cccc3cccnc23)cc1	none
O=c1[nH]c(NCc2ccccc2)nc2c1CCC2	none
CC(=O)c1ccc(NC(=O)C(C)OC(=O)C(C)Oc2cccc(C)c2)cc1 (stereo unspecified)	none
COc1ccccc1NC(=O)C1C2CCCCC21 (stereo unspecified)	MEP2 TOR yeast 293[may fluoresce violet], CIT2 TOR yeast inconclusive, AGP1-GFP MLPCN inconclusive, RPL19A-GFP yeast 13[may fluoresce violet]
CC(=O)OC[C@H]1COc2ccc3ccccc3c2[C@H]1N(C)C(C)=O	none
C=C1C[C@H](O[C@@H]2O[C@H](CO)[C@@H](O)[C@H](O)[C@H]2O)[C@@H]2[C@H](OC(=O)[C@H]2C)[C@H]2[C@H](C)[C@@H](O)C[C@@H]12	none
CSc1ccc(/C=N/NC(=O)c2cccc(O)c2)cc1	MEP2 TOR yeast 188[may fluoresce violet], CIT2 TOR yeast inconclusive
Cc1nnc(N=c2ssnc2Cl)o1	none
COc1cc(C(CCN2CCCC2)c2c(OC)cc(OC)c3c(-c4ccccc4)cc(=O)oc23)cc(OC)c1OC (stereo unspecified)	MEP2 TOR yeast 284[may fluoresce violet], CIT2 TOR yeast inconclusive, AGP1-GFP MLPCN inconclusive, RPL19A-GFP yeast 43[may fluoresce violet]
Cc1nn(Cc2ccc([N+](=O)[O-])cc2)c(=O)n1-c1cccc(Cl)c1	MEP2 TOR yeast 217
COc1ccc(-n2c(Cc3ccccc3)nnc2SCc2ccc([N+](=O)[O-])cc2)cc1	none
COc1ccc(NC(=O)c2ccco2)c([N+](=O)[O-])c1	none
CC1C(=O)N(Cc2cccc(F)c2)c2ccccc2N1C(=O)c1ccccc1 (stereo unspecified)	MEP2 TOR yeast 263[may fluoresce violet], CIT2 TOR yeast inconclusive, AGP1-GFP MLPCN inconclusive
CCc1cc(/C(Cc2csc(C)n2)=N/O)c(O)cc1O	MEP2 TOR yeast 209[may fluoresce violet], CIT2 TOR yeast inconclusive, RPL19A-GFP yeast 44[may fluoresce violet] (no result: AGP1-GFP MLPCN)
O=C(CN1C(=O)S/C(=C\c2cccc(Cl)c2)C1=O)NCCCn1ccnc1	MEP2 TOR yeast 707[may fluoresce violet], CIT2 TOR yeast inconclusive, AGP1-GFP MLPCN inconclusive, RPL19A-GFP yeast 50[may fluoresce violet]
COCCCOc1ccnc(CS(=O)c2nc3ccccc3[nH]2)c1C (stereo unspecified)	none
COc1ccc(S(=O)(=O)N2CCSCC2)cc1C(N)=O	none
COC(=O)n1c(=S)oc2cc(Cl)ccc21	LAP4-GFP MLPCN 159
Cc1ccccc1N(C(=O)CCC(=O)Nc1ccccn1)C(C(=O)NC(C)C)c1ccc(F)cc1 (stereo unspecified)	none
CCCCC1OC23CCCCC2C(C#N)(C#N)C1(C#N)C(=N)O3 (stereo unspecified)	none
N#Cc1c(-c2ccccc2)nc2n1CCS2	CIT2 TOR yeast inconclusive, AGP1-GFP MLPCN inconclusive, RPL19A-GFP yeast 42[may fluoresce violet]
Cc1cc(N2CCOCC2)nc2ccc(NC(=O)C3CCC(C)CC3)cc12 (stereo unspecified)	MEP2 TOR yeast 184[may fluoresce violet], CIT2 TOR yeast inconclusive
